# In PubChem BioAssay (NCI):
# About 83,000 compounds went through this panel and 20% of them were active in at least one assay; those are over-represented in the sample as a whole.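 Note: values are percent growth. 100 is the growth of untreated cells, values between 100 and 0 indicate rising inhibition; between -100 and 0 indicates cell death.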 A number with no mark means an inactive call. The source made the active and inactive calls. Rule for the calls: active = growth percent below 10; inactive = the rest.
# Test system: SK-MEL-28 melanoma
# Test: NCI-60 one-dose screen, 48 h (100 = growth as untreated, 0 = no growth, -100 = all killed)
# Settings: 10 µM unless noted
row,SMILES,growth
1,Cc1ccc(Cl)c(NS(=O)(=O)c2ccc(-c3cnc(C4CC4)o3)cc2)c1,53.7%
2,O=C(NC(Cc1nnc2n(Cc3ccccc3)c(=O)c3c4c(sc3n12)CCCC4)c1ccc(Cl)cc1)c1ccccc1 (stereo unspecified),103%
3,Cc1c(O)cc(-c2cnc(N/N=C\c3ccc(Cl)cc3)s2)c(O)c1C,94.4%
4,CCN(CC)CCn1nc2c3c(cccc3c1=O)-c1ccccc1-2,37.1%
5,Fc1c[c-]c(-c2ccccn2)c(F)c1.[CH3-].[Pt+2].c1ccc(P(C[PH+](c2ccccc2)c2ccccc2)c2ccccc2)cc1,-51.2% (active)
6,CCN1C(=O)N(CC)C2Nn3c(s/c(=C\c4cccc([N+](=O)[O-])c4)c3=O)=NC21 (stereo unspecified),57.3%
7,N#C/C(=C/C=C/c1cccc(Cl)c1)S(=O)c1ccccc1 (stereo unspecified),-61.1% (active)
8,Oc1c(CN2CCCC2)cc(COCc2ccc(Br)cc2)c2cccnc12,24.2%
9,O=C(CCCCCCN1CC(=O)N2[C@@H](c3ccccc3Cl)c3[nH]c4ccccc4c3C[C@H]2C1=O)NO,43.8%
10,COc1ccc(C2CC(c3cccc(OC)c3)=NN2C(=O)c2cc(OC)c(OC)c(OC)c2)cc1 (stereo unspecified),56.2%
11,CCc1c2c(nc3ccc(OC(=O)OCc4ccc(B5OC(C)(C)C(C)(C)O5)cc4)cc13)-c1cc3c(c(=O)n1C2)COC(=O)[C@]3(O)CC,-0.304% (active)
